Test results reported in the supplement of paper PMC13380429.

Each molecule was assayed on Vero E6 infected with SARS-CoV-2 (assay: morphology score (similarity to uninfected cells); higher = more like uninfected cells). Settings: 24 h.

Compound | morphology score
C=C[C@@]1(C)CC(=O)[C@]2(O)[C@@]3(C)[C@@H](O)CCC(C)(C)[C@@H]3[C@H](O)[C@H](OC(C)=O)[C@@]2(C)O1 [colforsin] (10 µM) | 0.455
c1ccc2nc(C3=NCCN3)cnc2c1 (10 µM) | 0.177
O=C1OC2(c3ccc(O)cc3Oc3cc(O)ccc32)c2ccccc21 [fluorescein] (10 µM) | 0.0519
CCC(=O)O[C@H]1[C@H](O[C@@H]2[C@@H](C)[C@H](O[C@H]3C[C@@](C)(OC)[C@@H](O)[C@H](C)O3)[C@@H](C)C(=O)O[C@H](CC)[C@@](C)(O)[C@H](O)[C@@H](C)C(=O)[C@H](C)C[C@@]2(C)O)O[C@H](C)C[C@@H]1N(C)C [erythromycin-estolate] (10 µM) | 0.0736
CN1CCN(CC/C=C2/c3ccccc3Sc3ccc(S(=O)(=O)N(C)C)cc32)CC1 [thiothixene] (10 µM) | 0.381
CC(C)C1=C2[C@H]3CC[C@@H]4[C@@]5(C)CC[C@H](OC(=O)CC(C)(C)C(=O)O)C(C)(C)[C@@H]5CC[C@@]4(C)[C@]3(C)CC[C@@]2([C@@H](O)CN(CCN(C)C)Cc2ccc(Cl)cc2)CC1=O (10 µM) | 0.203
COc1cc(C(=O)NC2CCCNC2)cc(OC)c1OC (centres undefined) [troxipide] (10 µM) | -0.014
CO[C@@H]1[C@H](O)[C@@H](CO)O[C@H]1n1cnc2c(NC3CCCCC3)ncnc21 (10 µM) | -0.0183
c1ccc2sc(SN3CCOCC3)nc2c1 [N-oxydiethylenebenzothiazole-2-sulfenamide] (10 µM) | -0.00631
NC[C@@](O)(c1ccc(Cl)cc1)c1ccc(-c2cn[nH]c2)cc1 (10 µM) | 0.174
CCC(=O)O[C@H](CC(=O)O)C[N+](C)(C)C [levocarnitine-propionate] (10 µM) | -0.0873
CNC(=O)ON(C(C)=O)C(=O)NC [caracemide] (10 µM) | 0.0974
CS(=O)(=O)N(Cc1ccco1)C[C@@H](O)Cn1c2ccccc2c2ccccc21 (10 µM) | 0.000274
O=C(Nc1cccc(Cl)c1)Nc1ncc(CCNc2ncnc3ccsc23)s1 (10 µM) | 0.393
CC/C(=C(/c1ccc(/C=C/C(=O)O)cc1)c1ccc2[nH]ncc2c1)c1ccc(F)cc1Cl (10 µM) | 0.0792
Clc1ccc(Cn2c(CN3CCCC3)nc3ccccc32)cc1 [clemizole] (10 µM) | 0.153
Cc1cc(C)cc(OCC2CNC(=O)O2)c1 (centres undefined) [metaxalone] (10 µM) | 0.134
CCCCc1ccc(NS(=O)(=O)c2ccc(F)cc2)cc1 (10 µM) | 0.122
NCc1cc(O)no1 [muscimol] (10 µM) | -0.00274
CN1CCN(c2ccc(/C=C(\C#N)c3ccccc3Br)cc2)CC1 (10 µM) | -0.13

Compound | morphology score
COc1cc(C[C@H]2c3cc(OC)c(OC)cc3CCN2C)c(Oc2cc3c(cc2OC)-c2c(OC)c(OC)cc4c2[C@H](C3)N(C)CC4)cc1OC [thaliblastine] (10 µM) | 0.443
O=C(NCCCNc1nc(Nc2cccc(NC(=O)N3CCCC3)c2)ncc1I)c1cccs1 (0.833333 µM) | 0.0981
COc1ccc(Nc2ncnc3ccc(OC)cc23)cc1 (10 µM) | -0.228
CCNC(=O)[C@@H]1CCCN1C(=O)[C@H](CCCNC(=N)N)NC(=O)[C@H](CC(C)C)NC(=O)[C@@H](CC(C)C)NC(=O)[C@H](Cc1ccc(O)cc1)NC(=O)[C@H](CO)NC(=O)[C@H](Cc1c[nH]c2ccccc12)NC(=O)[C@H](Cc1c[nH]cn1)NC(=O)[C@@H]1CCC(=O)N1 [leuprolide] (10 µM) | -0.258
CCN(CCCOc1ccc2c(Nc3cc(CC(=O)Nc4cccc(F)c4)[nH]n3)ncnc2c1)CCOP(=O)(O)O [barasertib] (0.833333 µM) | 0.0323
N=C(N)NCCC[C@H](N)C(=O)O [L-arginine] (10 µM) | 0.0506
CCN(CC)C(=S)S [ditiocarb-sodium-trihydrate] (10 µM) | 0.761
CCOP(=S)(OCC)Oc1nc(Cl)c(Cl)cc1Cl [chlorpyrifos] (10 µM) | -0.24
COc1cc2c(N3CCN(C(=O)Nc4ccc(OC(C)C)cc4)CC3)ncnc2cc1OCCCN1CCCCC1 [tandutinib] (10 µM) | -0.0843
CC1(C)Oc2ccc(C#N)cc2[C@@H](N2CCCC2=O)[C@@H]1O [levcromakalim] (10 µM) | 0.221
C#Cc1cncc([C@@H]2CCCN2C)c1 [altinicline] (10 µM) | 0.0585
C/C=C(/C(=C/C)c1ccc(O)cc1)c1ccc(O)cc1 [dienestrol] (10 µM) | -0.0419
CC(C)(CCCCCC(O)CCCCCC(C)(C)C(=O)O)C(=O)O [bempedoic-acid] (10 µM) | 0.0218
N#Cc1ccc(C(c2ccc(C#N)cc2)n2cncn2)cc1 [letrozole] (10 µM) | 0.138
CN(NC(=O)CC(=O)NN(C)C(=S)c1ccccc1)C(=S)c1ccccc1 [elesclomol] (10 µM) | 0.879
Cc1ccc2c(c1)=C(c1ccccc1)C(C1=NN(C(=O)CCC(=O)O)C(c3ccc(Br)cc3)C1)C(=O)N=2 (centres undefined) (10 µM) | -0.085
Cc1cc(-c2ccc(CC(=O)Nc3ccc(-c4cccnc4)cc3)cc2)ccn1 (10 µM) | 0.392
O=C(CCCN1CCC2(CC1)C(=O)NCN2c1ccccc1)c1ccc(F)cc1 [spiperone] (10 µM) | 0.763
O=C(CCCCCCNC(=O)c1cnc(N(c2ccccc2)c2ccccc2)nc1)NO (0.833333 µM) | -0.13
